# High-throughput results deposited in PubChem by National Center for Advancing Translational Sciences (NCATS).
# The list is not random: actives were taken first. Their share in the collection is about 6.6%.
# SW480 rerep: inducers of DNA re-replication in SW480 colon cancer cells. SW480 DNA re-replication, Hoechst DNA content imaging, 48 h. Potency, µM (series often up to 46.1 µM), inactives show top-dose re-replication activation, actives largely listed as activators. AID 624297. 1.8% of 340,000 active; note: % of control where 0% means no effect; nearly all actives have a fitted effect of over 55% in size
#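 SW480 cells exposed to compounds for 48 hr at 37 C, 5% CO2, then Hoechst-stained 40 min. Nuclear DNA content imaged by fluorescence scanning (405 nm excitation, 500-530 nm emission); re-replication scored as increased high-intensity nuclei.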
# KB-3-1 cytotox: KB-3-1 parental cell cytotoxicity. KB-3-1 viability, CellTiter-Glo ATP luminescence, 72 h. Potency, µM (top dose mostly 46.1 µM), most hits filed as cytotoxic. 1.4% of 400,000 active. AID 1347075; note: % is set by controls: 0 for no effect and ±100 for the full control effect; nearly all actives have a fitted effect of over 60% in size
#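 Using CellTiter-Glo luminescence, growth of non-resistant KB-3-1 adenocarcinoma cells is assessed 72 h after pin-tool compound addition at 37 °C. Normalized responses across the concentration series yield fitted curves.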
# PTAP TSG101 blk: blocks PTAP/TSG101 interaction to inhibit HIV-1 budding | Q99816 | Fluorescence polarization, FITC-PTAP peptide / Tsg101 binding | Potency, µM (titrated, usually from 115 µM), for inactives: top-dose activity change, negative = inhibition, actives largely listed as inhibitors | 340,000 tested, under 10 active; active = well fitted inhibition curve with a large enough effect in the main read-out, with a control signal flat, not every such curve was filed as active; inconclusive = small, poorly fitted or top-dose-only effect, or effect the other way, or a change in a side signal; inactive = no such curve, though single readings can be large or run the other way; note: % of control where 0% means no effect
# Target sequence (Q99816 whole entry, looked up): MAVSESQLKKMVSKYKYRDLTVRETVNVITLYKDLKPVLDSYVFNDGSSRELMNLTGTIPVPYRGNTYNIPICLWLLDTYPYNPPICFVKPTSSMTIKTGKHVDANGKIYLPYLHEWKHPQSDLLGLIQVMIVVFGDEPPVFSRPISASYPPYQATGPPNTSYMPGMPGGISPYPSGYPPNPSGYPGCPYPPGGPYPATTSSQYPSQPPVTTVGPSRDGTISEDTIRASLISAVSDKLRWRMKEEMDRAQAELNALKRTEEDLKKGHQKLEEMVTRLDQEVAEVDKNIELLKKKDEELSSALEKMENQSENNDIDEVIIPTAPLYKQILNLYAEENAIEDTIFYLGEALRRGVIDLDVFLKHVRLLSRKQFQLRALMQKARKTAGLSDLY
#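 Compounds were pin-transferred onto Tsg101 binding domain (10 uM final) in HEPES pH 7.5 buffer, then FITC-PTAP peptide was added at 50 nM final. After 20 min at RT, polarization reported peptide displacement across a qHTS concentration series.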
# RGS4 inh: human RGS4 inhibition; P49798; Transcreener GDP fluorescence polarization, RGS4-accelerated GTP hydrolysis; Potency, µM (titrated, usually from 114 µM), without a hit: top-dose activity change, negative = inhibition, hits mostly inhibitors; 0.039% of 390,000 active; note: % is set by controls: 0 for no effect and ±100 for the full control effect; nearly all actives have a fitted effect of over 75% in size
# Target sequence (P49798 whole entry, looked up): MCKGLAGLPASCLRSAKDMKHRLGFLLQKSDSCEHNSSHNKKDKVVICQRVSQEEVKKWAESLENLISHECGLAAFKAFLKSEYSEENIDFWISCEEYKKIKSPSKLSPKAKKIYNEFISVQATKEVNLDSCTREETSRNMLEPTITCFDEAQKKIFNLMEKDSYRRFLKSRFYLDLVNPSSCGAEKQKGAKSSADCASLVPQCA
#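 MLSMR compounds (23 nl, pin-transferred) preincubated 10 min at room temperature with a 500nM (2x) first reagent, then RGS4 at 900nM (2x) plus Transcreener GDP mix added; fluorescence polarization (620/688 nm) read before and after 90 min at 30 °C.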
# KB-V1 MDR tox: KB-V1 MDR subline cytotoxicity. KB-V1 MDR cells viability, CellTiter-Glo, 72 h. Potency, µM (top dose mostly 46.1 µM), actives largely listed as cytotoxic. 3.4% of 400,000 active. AID 1347076; note: % is set by controls: 0 for no effect and ±100 for the full control effect; nearly all actives have a fitted effect of over 60% in size
#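 KB-V1 cells (P-gp-expressing MDR subline of KB-3-1) in phenol-red-free DMEM with 10% FBS were exposed to library compounds over a concentration series for 72 h at 37 degrees C. Viability read by CellTiter-Glo luminescence; concentration-effect curves fitted after normalization.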
# MCF10A rereplic: inducers of DNA re-replication in MCF 10A breast cells; MCF 10A DNA re-replication, Hoechst nuclear intensity, 48 h; Potency, µM (highest dose often 46.1 µM), for inactives: at the top dose activity, positive = re-replication, hits mostly activators; 2.9% of 350,000 active; AID 624296; note: % of control where 0% means no effect; nearly all actives have a fitted effect of over 50% in size
# * hit, by the source's call; i = inactive; ? = inconclusive; . = not tested or not shown; ! = repeats disagree; [ ] = dose if it differs, or a comment. Unless noted, calls come from the whole dose curve; as a rule, active = well fitted curve in the direction sought with a large enough effect; inconclusive = small, poorly fitted or top-dose-only effect, or another doubt; inactive = no such curve, though single readings can be large; an effect the other way counts as inactive or inconclusive. Potency is the fitted concentration of half-maximal effect.
SMILES,SW480 rerep,KB-3-1 cytotox,PTAP TSG101 blk,RGS4 inh,KB-V1 MDR tox,MCF10A rereplic
COCCCNC(=O)c1ccc(Cn2c(=O)c3cccn3c3cccnc32)cc1,.,.,.,-22.7%,.,.
CCCn1nc(NC(=O)c2ccco2)c2cc3cc(C)ccc3nc21,18.4µM*,i,-4.6%,-30.0%,i,-0.4%
Cc1ccc(S(=O)(=O)c2cn(Cc3ccccc3F)c3cc4c(cc3c2=O)OCO4)cc1,.,i,.,-10.2%,i,.
COc1ccc(NC(=O)C2CC3C=CC2C3)c([N+](=O)[O-])c1 (stereo unspecified),1.5%,i,-3.8%,-26.5%,20.6µM*,12.0%
NC(=S)N/N=C/c1ccc(-c2cc(Cl)ccc2Cl)o1,-2.9%,i,0.0%,-43.0%,7.31µM*,-0.4%
COc1ccc(NC2=CC(=O)CC(C)(C)C2)cc1OC,2.5%,i,-2.0%,14.1%,i,-11.6%
CCOC(=O)c1cc2c(=O)n3ccccc3nc2n(Cc2ccco2)c1=NC(=O)c1cccc(C)c1,.,i,.,-28.3%,i,.
CC1(C)CC(=O)C(C(c2cc([N+](=O)[O-])ccc2Cl)C2C(=O)CC(C)(C)CC2=O)C(=O)C1,11.6µM*,i,0.9%,-11.4%,i,?
O=[N+]([O-])c1ccc(N/N=C/c2sc(N3CCOCC3)nc2-c2ccccc2)c(S(=O)(=O)Nc2ccccc2Cl)c1,13µM*,9.2µM*,15.2%,-4.0%,?,9.9%
COc1ccc(N(C(=O)c2snc(C(N)=O)c2N)C(C(=O)NC2CCCC2)c2ccco2)cc1 (stereo unspecified),20.1%,i,-13.3%,3.8%,i,?
CC(=O)Nc1cccn(Cc2c(Cl)cccc2Cl)c1=O,-1.8%,i,1.9%,?,i,?
N=C(N)SCc1nc2ccccc2c(=O)n1-c1ccccc1Cl,-4.3%,i,-3.5%,-36.4%,23.1µM*,?
O=C(Cc1cccs1)Nc1ccccc1-c1nc2ccccc2[nH]1,11.6µM*,?,0.4%,-7.4%,?,13µM*
COc1cccc(N2CCN(c3c(C#N)c(C(F)(F)F)nn3C)CC2)c1,-1.5%,i,1.5%,1.1%,13µM*,-7.4%
O=C(CSCc1ccccc1)N/N=C/c1ccc(OCC(=O)N2CCCCC2)cc1,-11.8%,i,-3.5%,18.5%,20.6µM*,24.8%
Clc1ccc(Cn2c(-c3cccnc3Cl)nc3ccccc32)cc1,12.0%,i,0.4%,5.9%,i,19.0%
O=C(O)c1ccc(Cl)c(NC(=S)NC(=O)c2cccc(COc3ccccc3)c2)c1,1.9%,i,-2.3%,?,i,8.2µM*
O=C(Nc1ccc2c(c1)OCCO2)C(=O)c1c[nH]c2ccccc12,4.61µM*,3.66µM*,-0.6%,-43.2%,i,9.2µM*
CN(C(=O)CN1C(=O)NC(C)(c2cccc(Br)c2)C1=O)C1CCCCC1 (stereo unspecified),4.4%,i,1.1%,-6.6%,23.1µM*,10.4%
O=[N+]([O-])c1ccc(-[n+]2ccc3ccccc3c2)c([N+](=O)[O-])c1,?,4.61µM*,-6.3%,?,5.17µM*,?
COC(=O)c1ccc(-n2c(/C=C\c3cccc(Br)c3)nc3ccccc3c2=O)cc1,.,13µM*,.,-17.7%,?,.
O=C1OCCN1C(=O)[C@H]1[C@H](c2ccc([N+](=O)[O-])cc2)C(c2ccc(F)cc2)=NN1c1ccccc1,7.6%,i,-4.0%,-27.8%,i,-10.1%
c1ccc(CCNc2ccc3ncc(-c4cccc5ccccc45)n3n2)nc1,.,i,.,.,13µM*,.
OCc1ccccc1SSc1ccccc1CO,?,?,1.0%,?,?,18.4µM*
Cc1ccc(C(=O)c2cc([N+](=O)[O-])ccc2N2CCOCC2)cc1,3.66µM*,2.06µM*,-1.7%,5.5%,0.82µM*,3.66µM*
SMILES,SW480 rerep,KB-3-1 cytotox,PTAP TSG101 blk,RGS4 inh,KB-V1 MDR tox,MCF10A rereplic
CCCCNC(=O)[C@@H]1CC=C[C@@H]2CCN(Cc3ccccc3)C(=O)[C@@H]21,.,i,.,.,i,.
O=[N+]([O-])c1cc(S(=O)(=O)Nc2ccc(Cl)cc2)ccc1N/N=C/c1ccncc1,4.4%,i,-13.3%,20.1%,i,4.11µM*
CCCOc1ccc(-c2nn(-c3ccccc3)cc2C2NC(=O)NC(C)=C2C(=O)OC)cc1C (stereo unspecified),.,i,.,-9.6%,i,.
CCOC(=O)N/N=C\c1ccc(-c2cc(Cl)ccc2Cl)o1,-17.0%,i,-3.8%,-7.5%,i,?
COc1ccc2[nH]c(CN3CCC(CO)(CCOc4ccccc4)CC3)c(C)c2c1,-41.6%,i,-4.2%,-5.4%,?,20.6µM*
CC(C)C(c1nnnn1C1CCCC1)N(C)C1CCCCC1 (stereo unspecified),-7.7%,i,-7.8%,-3.8%,18.4µM*,-5.8%
C[n+]1c2n(c3ccccc31)N=C(c1ccccc1)CS2,?,2.91µM*,-6.2%,-39.7%,i,?
C=C(C)COc1ccc(-c2nc(N)ncc2-c2ccc(Cl)cc2)c(O)c1,-12.6%,?,-3.6%,-25.6%,23.1µM*,?
c1cc2c(cc1C1CCCCC1)c1c3n2CCN[C@H]3CCC1,.,.,.,i,.,.
CCOCCCNC(=O)C(c1ccc(Cl)cc1)N(Cc1ccc2c(c1)OCO2)C(=O)c1ccccc1O (stereo unspecified),.,i,.,-19.3%,i,.
CCCCOc1ccc(CC(=O)N(C)O)cc1,.,?,.,.,i,.
COc1ccc(CSCC(=O)N/N=C/c2ccc(OCC(=O)N3CCCCC3)cc2)cc1,?,i,-6.9%,16.9%,i,20.6µM*
CC(C)(C)c1ccc(-c2noc(CCC(=O)Nc3cccc(Cl)c3)n2)cc1,.,i,.,15.9%,i,.
CCOC(=O)c1c(C)[nH]c(C)c1S(=O)(=O)NCC(=O)Nc1ccc(CC)cc1,.,i,.,-18.6%,i,.
CCc1ccc(NC(=O)CSc2nc3nc(C)cc(C)n3n2)cc1,11.6%,i,-1.3%,21.5%[11.4 µM],13µM*!,11.9%
COc1ccc(C2(C)NC(=O)N(CC(=O)NCCC3=CCCCC3)C2=O)cc1OC (stereo unspecified),-9.3%,i,-0.3%,12.3%,i,2.7%
CCCn1nc(NC(=O)c2ccco2)c2cc3ccc(C)cc3nc21,13µM*,i,0.2%,1.6%,i,?
CCc1ccc(CNC(=O)C2CCCN(c3nn4cc(-c5ccc(F)cc5)nc4s3)C2)cc1 (stereo unspecified),.,i,.,-37.3%,i,.
Cc1oc2ccc(O)c(CN3CCN(C)CC3)c2c1C(=O)Nc1ccc(C(C)C)cc1,.,i,.,-14.9%,i,.
Cc1ccc(C)c(S(=O)(=O)Nc2ccc3cn[nH]c3c2)c1,-0.5%,i,-2.6%,-11.9%,i,0.8%
CCc1c2c(nc3ccc(OC)cc13)-c1nc3ccccc3c(=O)n1C2,.,.,.,10.7%,.,.
